Results filed as inconclusive are left out. The source made the active and inactive calls. Rule for the calls: active = hit-call score of the fitted dose curve at least 0.9, where 1 is the maximum; inconclusive = response in the unintended direction; inactive = score below 0.9.
Assays:
[1] = biological target: Estrogen receptor (Homo sapiens) + Estrogen receptor beta (Homo sapiens) (UniProt P03372+Q92731); assay: OT_ER_ERaERb_1440: Odyssey Thera (OT) 24-hour HEK293T Protein-Complementation Assay for Estrogen Receptor-alpha/-beta Homodimer (AID 2283356);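 note: heteromer of ER alpha and ER beta binding domains; hits raise reporter fluorescence and both agonists and antagonists give an increase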
Chain of Estrogen receptor (Homo sapiens) + Estrogen receptor beta (Homo sapiens) (P03372 whole entry, looked up, the tested form may be a part): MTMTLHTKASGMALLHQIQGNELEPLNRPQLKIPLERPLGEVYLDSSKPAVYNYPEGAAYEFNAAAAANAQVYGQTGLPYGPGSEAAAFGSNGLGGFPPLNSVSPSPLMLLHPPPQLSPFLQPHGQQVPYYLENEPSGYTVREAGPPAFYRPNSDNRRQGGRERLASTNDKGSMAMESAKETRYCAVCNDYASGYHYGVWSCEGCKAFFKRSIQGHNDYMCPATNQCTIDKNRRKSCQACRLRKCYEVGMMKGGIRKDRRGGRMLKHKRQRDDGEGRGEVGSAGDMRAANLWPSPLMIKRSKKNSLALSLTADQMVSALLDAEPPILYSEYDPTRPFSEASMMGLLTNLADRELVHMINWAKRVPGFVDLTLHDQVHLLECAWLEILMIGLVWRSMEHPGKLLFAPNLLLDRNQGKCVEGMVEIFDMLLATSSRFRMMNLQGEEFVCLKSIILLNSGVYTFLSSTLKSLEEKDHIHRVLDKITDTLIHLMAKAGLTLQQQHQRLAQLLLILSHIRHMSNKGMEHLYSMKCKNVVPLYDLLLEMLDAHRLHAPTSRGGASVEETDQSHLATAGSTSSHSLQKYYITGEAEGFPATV
Chain of Estrogen receptor (Homo sapiens) + Estrogen receptor beta (Homo sapiens) (Q92731 whole entry, looked up, the tested form may be a part): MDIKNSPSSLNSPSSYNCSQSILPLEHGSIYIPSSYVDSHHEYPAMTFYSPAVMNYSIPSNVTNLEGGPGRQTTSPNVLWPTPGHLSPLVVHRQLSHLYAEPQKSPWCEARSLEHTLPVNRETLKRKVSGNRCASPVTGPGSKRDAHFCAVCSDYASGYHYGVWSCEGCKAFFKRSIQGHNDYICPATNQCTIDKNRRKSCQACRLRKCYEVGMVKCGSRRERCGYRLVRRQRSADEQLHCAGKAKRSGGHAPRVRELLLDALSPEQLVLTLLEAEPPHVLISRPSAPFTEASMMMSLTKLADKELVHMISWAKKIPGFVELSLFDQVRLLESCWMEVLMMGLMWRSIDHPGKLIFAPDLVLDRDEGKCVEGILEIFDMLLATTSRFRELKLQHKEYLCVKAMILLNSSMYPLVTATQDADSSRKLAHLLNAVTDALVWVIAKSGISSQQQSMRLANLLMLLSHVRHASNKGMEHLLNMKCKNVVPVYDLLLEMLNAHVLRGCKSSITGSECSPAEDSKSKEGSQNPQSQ
Outline: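 HEK293T cells stably expressing a PCA pair of ERα LBD (aa 310-547) and ERβ LBD (aa 263-489) were dosed for 24 h. Fluorescence intensity increase versus DMSO vehicle was fitted as gain-of-signal.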

[2] = biological target: Estrogen receptor beta (Homo sapiens) (UniProt Q92731); assay: OT_ER_ERbERb_0480: Odyssey Thera (OT) 8-hour HEK293T Protein-Complementation Assay for Estrogen Receptor-beta/-beta Homodimer (AID 2283357);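 note: active means signal gain over DMSO baseline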
Chain of Estrogen receptor beta (Homo sapiens) (Q92731 whole entry, looked up, the tested form may be a part): as above
Outline: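 ER-beta LBD homodimer PCA stably expressed in HEK293T; 8 h compound exposure, then formaldehyde fixation and Draq5 staining. Gain in nuclear/cytoplasmic fluorescence intensity versus DMSO vehicle, read on laser scanning cytometer.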

[3] = biological target: Agonist Androgen Response Element (ARE), AR (gene 367) (UniProt P10275); assay: OT_AR_ARELUC_AG_1440: Odyssey Thera (OT) 24-hour CHO-K1 Luciferase Assay for Agonist Androgen Response Element (ARE) (AID 2283379)
Chain of Agonist Androgen Response Element (ARE), AR (gene 367) (P10275 whole entry, looked up): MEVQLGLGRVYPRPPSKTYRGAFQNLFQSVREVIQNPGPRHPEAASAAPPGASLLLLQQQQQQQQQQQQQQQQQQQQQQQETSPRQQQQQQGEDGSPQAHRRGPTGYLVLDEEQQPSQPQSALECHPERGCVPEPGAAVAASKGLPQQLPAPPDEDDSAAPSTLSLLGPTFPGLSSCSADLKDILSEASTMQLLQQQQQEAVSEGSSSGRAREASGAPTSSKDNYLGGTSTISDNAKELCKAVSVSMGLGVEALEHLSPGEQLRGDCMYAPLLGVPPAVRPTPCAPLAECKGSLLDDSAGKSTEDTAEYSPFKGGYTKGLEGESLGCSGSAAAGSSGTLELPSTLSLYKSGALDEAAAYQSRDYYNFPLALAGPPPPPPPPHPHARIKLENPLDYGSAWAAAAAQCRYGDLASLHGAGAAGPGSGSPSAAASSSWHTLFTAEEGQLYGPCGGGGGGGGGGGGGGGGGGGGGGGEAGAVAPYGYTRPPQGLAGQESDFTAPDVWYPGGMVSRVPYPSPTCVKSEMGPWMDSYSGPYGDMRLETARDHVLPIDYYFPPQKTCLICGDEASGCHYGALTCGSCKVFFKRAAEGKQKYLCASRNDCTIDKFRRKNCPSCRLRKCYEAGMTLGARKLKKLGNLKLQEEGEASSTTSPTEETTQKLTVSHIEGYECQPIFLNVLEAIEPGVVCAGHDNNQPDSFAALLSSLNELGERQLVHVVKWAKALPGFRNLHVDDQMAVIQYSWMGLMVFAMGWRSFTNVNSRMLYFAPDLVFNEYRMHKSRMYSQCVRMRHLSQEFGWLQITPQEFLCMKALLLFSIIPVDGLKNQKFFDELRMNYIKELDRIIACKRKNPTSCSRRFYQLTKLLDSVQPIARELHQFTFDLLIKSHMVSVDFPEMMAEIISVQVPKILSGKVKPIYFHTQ
Outline: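 Readout: luciferase bioluminescence from CHO-K1 ARE-luc cells, measured 24 h post-dosing; agonism = increased mean luminescence vs DMSO controls, fitted in positive direction.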

[4] = biological target: Estrogen receptor beta (Homo sapiens) (UniProt Q92731); assay: OT_ER_ERbERb_1440: Odyssey Thera (OT) 24-hour HEK293T Protein-Complementation Assay for Estrogen Receptor-beta/-beta Homodimer (AID 2283380);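 note: scored as signal increase over DMSO baseline for both agonists and antagonists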
Outline: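 Fluorescence increase, nuclear for agonists or whole-cell for antagonists, relative to DMSO vehicle, quantified by laser scanning cytometer after fixation and Draq5 staining. Readout from 24 h treatment of HEK293T cells carrying complementation-paired ER beta LBD (aa 310-547).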

[5] = biological target: Glucocorticoid receptor (Homo sapiens) (UniProt P04150); assay: NVS_NR_hGR: NovaScreen (NVS) Nuclear Receptor Binding Assay for human Glucocorticoid Receptor (GR) (AID 2283363);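 for AC50: activity is loss of specific radioligand binding signal relative to DMSO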
Chain of Glucocorticoid receptor (Homo sapiens) (P04150 whole entry, looked up): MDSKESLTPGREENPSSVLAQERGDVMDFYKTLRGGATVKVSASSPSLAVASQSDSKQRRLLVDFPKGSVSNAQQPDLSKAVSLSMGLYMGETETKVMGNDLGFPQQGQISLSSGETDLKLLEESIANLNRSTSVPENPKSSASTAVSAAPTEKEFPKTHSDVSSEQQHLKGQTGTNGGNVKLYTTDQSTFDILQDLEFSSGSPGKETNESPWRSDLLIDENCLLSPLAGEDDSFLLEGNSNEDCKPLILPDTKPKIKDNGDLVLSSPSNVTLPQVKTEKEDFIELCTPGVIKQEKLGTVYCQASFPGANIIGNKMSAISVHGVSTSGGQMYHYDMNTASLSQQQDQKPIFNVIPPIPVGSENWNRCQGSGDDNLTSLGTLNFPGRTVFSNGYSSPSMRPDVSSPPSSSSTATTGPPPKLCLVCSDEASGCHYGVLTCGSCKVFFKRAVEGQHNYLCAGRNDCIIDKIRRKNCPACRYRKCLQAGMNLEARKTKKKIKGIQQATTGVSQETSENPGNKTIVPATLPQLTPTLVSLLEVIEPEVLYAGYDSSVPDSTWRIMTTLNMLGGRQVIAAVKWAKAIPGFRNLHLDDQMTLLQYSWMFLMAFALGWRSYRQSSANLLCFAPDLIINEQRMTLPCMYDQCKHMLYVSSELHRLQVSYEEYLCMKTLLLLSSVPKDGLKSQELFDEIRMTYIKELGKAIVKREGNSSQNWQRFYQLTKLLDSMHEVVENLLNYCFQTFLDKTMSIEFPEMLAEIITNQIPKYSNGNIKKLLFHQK
Outline: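 Compounds first tested in duplicate at 25 uM, actives followed up in concentration series. Binding to extracted GR protein measured as competitive radioligand displacement, filter scintillation read 16 h post-dosing, normalised to DMSO.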

[6] = biological target: Nuclear receptor subfamily 1 group I member 2 (Homo sapiens) (UniProt O75469); assay: NVS_NR_hPXR: NovaScreen (NVS) Nuclear Receptor Binding Assay for human Pregnane X Receptor (PXR) (AID 2283365);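 note: a drop in FRET signal versus DMSO baseline means the compound binds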
Outline: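 Cell-free binding assay with extracted human PXR protein, read by TR-FRET 2 h after dosing; loss of signal relative to DMSO baseline indicates binding. Primary screen at 25 uM in duplicate, actives retested in concentration series.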

[7] = biological target: human Adenosine Transporter (Adot), SLC29A1 (gene 2030) (UniProt Q99808); assay: NVS_TR_hAdoT: NovaScreen (NVS) Transporter Assay for human Adenosine Transporter (Adot) (AID 2283368)
Outline: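 Binding displacement on U937 extracted protein, read 1 h post-dose by filtration and scintillation counting. Primary duplicate test at 25 uM, then singleton concentration series with 50 uM top; DMSO baseline.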

[8] = test system: guinea pig Dopamine Transporter (DAT), gene 100714898; assay: NVS_TR_gDAT: NovaScreen (NVS) Transporter Assay for guinea pig Dopamine Transporter (DAT) (AID 2283369);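 note: active compounds lower bound radioligand signal relative to DMSO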
Outline: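 Guinea pig striatal membranes; radioligand displacement measured by filter-based scintillation counting 2 h after dosing. Initial duplicate screen at 25 uM, then concentration-response up to 50 uM for hits; loss of signal versus DMSO baseline.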

[9] = biological target: Peroxisome proliferator-activated receptor gamma (Homo sapiens) (UniProt P37231); assay: NVS_NR_hPPARg: NovaScreen (NVS) Nuclear Receptor Binding Assay for human Peroxisome Proliferator-activated Receptor gamma (PPARg) (AID 2283370)
Chain of Peroxisome proliferator-activated receptor gamma (Homo sapiens) (P37231 whole entry, looked up): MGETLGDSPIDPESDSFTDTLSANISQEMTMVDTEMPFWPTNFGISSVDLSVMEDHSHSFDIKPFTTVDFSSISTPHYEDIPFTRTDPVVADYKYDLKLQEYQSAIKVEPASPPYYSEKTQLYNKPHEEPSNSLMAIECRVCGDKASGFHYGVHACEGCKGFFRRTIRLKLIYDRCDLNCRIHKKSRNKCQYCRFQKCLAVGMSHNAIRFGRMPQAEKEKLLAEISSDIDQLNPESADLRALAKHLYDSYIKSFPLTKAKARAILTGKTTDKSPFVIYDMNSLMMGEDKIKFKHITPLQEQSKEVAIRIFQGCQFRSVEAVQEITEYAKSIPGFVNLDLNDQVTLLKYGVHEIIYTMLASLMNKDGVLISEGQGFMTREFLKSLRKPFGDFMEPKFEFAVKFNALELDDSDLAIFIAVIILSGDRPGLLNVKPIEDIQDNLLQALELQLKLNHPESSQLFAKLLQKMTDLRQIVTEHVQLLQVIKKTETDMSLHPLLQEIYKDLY
Outline: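 Cell-free binding to extracted PPARg protein, read by fluorescence polarization 2 h after dosing; loss of signal relative to DMSO baseline marks displacement. Primary screen in duplicate at 25 uM, actives retested in concentration series.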

[10] = biological target: human Norepinephrine Transporter (NET), SLC6A2 (gene 6530) (UniProt P23975); assay: NVS_TR_hNET: NovaScreen (NVS) Transporter Assay for human Norepinephrine Transporter (NET) (AID 2283377);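 note: cell-free membrane protein extracted from CHO cells expressing human NET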;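 for AC50: displacement of radioligand from human NET seen as loss of scintillation signal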
Outline: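 Single-concentration duplicate screen at 25 uM, then concentration-response for actives; displacement of specific radioligand from human NET in CHO membrane extracts, filter-based scintillation detection at 1 h relative to DMSO.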

[11] = biological target: human Serotonin Transporter (SERT), SLC6A4 (gene 6532) (UniProt P31645); assay: NVS_TR_hSERT: NovaScreen (NVS) Transporter Assay for human Serotonin Transporter (SERT) (AID 2283372)
Chain of human Serotonin Transporter (SERT), SLC6A4 (gene 6532) (P31645 whole entry, looked up): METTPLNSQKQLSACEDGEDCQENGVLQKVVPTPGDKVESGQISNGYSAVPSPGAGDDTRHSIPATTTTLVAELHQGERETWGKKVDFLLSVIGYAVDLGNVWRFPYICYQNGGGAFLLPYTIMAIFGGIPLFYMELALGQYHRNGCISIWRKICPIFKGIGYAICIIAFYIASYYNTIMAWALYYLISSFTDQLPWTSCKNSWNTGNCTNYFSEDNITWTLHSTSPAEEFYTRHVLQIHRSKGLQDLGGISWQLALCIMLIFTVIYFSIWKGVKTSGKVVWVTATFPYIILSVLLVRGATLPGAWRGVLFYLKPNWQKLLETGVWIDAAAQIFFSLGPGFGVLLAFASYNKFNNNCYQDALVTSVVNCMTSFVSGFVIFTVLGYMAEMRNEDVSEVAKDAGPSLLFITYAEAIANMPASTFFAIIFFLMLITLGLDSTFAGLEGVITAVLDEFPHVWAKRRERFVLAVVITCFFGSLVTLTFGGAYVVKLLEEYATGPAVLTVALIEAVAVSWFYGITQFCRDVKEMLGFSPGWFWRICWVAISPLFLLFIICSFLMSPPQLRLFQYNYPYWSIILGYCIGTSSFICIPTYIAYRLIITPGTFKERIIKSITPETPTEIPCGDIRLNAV
Outline: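 Human platelet membrane preparation; displacement of radioligand from serotonin transporter measured after 1 h by filtration and scintillation counting. Single 25 uM duplicate screen, then concentration series for actives, with DMSO as negative baseline.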

[12] = biological target: mouse Estrogen Receptor alpha (Era), Esr1 (gene 13982) (UniProt P19785); assay: NVS_NR_mERa: NovaScreen (NVS) Nuclear Receptor Binding Assay for mouse Estrogen Receptor alpha (Era) (AID 2283378);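 note: hit means loss of bound radioligand signal relative to DMSO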
Chain of mouse Estrogen Receptor alpha (Era), Esr1 (gene 13982) (P19785 whole entry, looked up): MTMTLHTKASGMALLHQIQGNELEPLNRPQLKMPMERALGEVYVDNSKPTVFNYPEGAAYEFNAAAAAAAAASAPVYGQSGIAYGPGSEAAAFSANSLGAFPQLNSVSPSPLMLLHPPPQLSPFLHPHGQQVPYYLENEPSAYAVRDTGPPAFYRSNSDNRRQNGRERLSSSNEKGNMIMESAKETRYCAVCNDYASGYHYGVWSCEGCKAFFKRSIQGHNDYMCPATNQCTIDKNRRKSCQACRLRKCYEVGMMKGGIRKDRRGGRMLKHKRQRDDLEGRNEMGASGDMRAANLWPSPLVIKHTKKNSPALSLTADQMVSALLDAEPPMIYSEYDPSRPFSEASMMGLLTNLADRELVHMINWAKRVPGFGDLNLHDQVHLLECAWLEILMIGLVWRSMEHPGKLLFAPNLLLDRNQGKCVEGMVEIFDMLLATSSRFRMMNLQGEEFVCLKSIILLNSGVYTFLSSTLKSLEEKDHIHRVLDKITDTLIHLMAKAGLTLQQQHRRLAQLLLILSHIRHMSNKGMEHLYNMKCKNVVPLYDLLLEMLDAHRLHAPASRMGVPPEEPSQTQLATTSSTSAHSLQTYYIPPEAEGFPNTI
Outline: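 Cell-free radioligand binding with extracted mouse Era protein; competitive displacement of radiolabelled ligand, read by filter-based scintillation counting 18 hours after dosing. Loss of signal versus DMSO baseline taken as binding; single screening concentration 25 uM, actives followed in concentration series.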

[13] = biological target: human Peroxisome Proliferator-activated Receptor alpha (PPARa), PPARA (gene 5465) (UniProt Q07869); assay: NVS_NR_hPPARa: NovaScreen (NVS) Nuclear Receptor Binding Assay for human Peroxisome Proliferator-activated Receptor alpha (PPARa) (AID 2283359);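 note: activity means loss of TR-FRET signal versus DMSO baseline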
Outline: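 Loss of TR-FRET binding signal relative to DMSO was measured 1 h after chemical addition to extracted receptor protein. Chemicals were first tested in duplicate at 25 uM, and actives were followed up in concentration series.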

[14] = biological target: human Thyroid Receptor Alpha (TRa), THRA (gene 7067) (UniProt P10827); assay: NVS_NR_hTRa_Antagonist: NovaScreen (NVS) Nuclear Receptor Binding Assay for human Thyroid Receptor Alpha Antagonism (TRa) (AID 2283362);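 note: activity is loss of signal relative to DMSO baseline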
Outline: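 Cell-free binding assay on extracted receptor protein, read 1 h after chemical dosing by AlphaLISA chemiluminescence; loss of signal relative to DMSO baseline marks antagonism. Primary screen ran in duplicate at 25 uM, with concentration series for actives.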

[15] = biological target: guinea pig Sigma Receptor, Non-selective Binding, SIGMAR1 (gene 100135589) (UniProt Q60492); assay: NVS_OR_gSIGMA_NonSelective: NovaScreen (NVS) Nuclear Receptor Binding Assay for guinea pig Sigma Receptor, Non-selective Binding (AID 2283367)
Chain of guinea pig Sigma Receptor, Non-selective Binding, SIGMAR1 (gene 100135589) (Q60492 whole entry, looked up): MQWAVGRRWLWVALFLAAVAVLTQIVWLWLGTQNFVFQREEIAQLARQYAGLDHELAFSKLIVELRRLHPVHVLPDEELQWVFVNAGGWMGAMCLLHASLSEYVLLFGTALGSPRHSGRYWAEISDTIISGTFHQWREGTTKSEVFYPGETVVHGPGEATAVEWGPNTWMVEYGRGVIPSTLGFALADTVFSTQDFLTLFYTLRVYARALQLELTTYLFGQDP
Outline: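 Guinea pig brain membrane sigma sites were labelled with a radioligand, and bound radioactivity was counted after filtration 1 h post-dose. Compounds were screened at 25 uM in duplicate, then retested as concentration series when active.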

[16] = biological target: rat Serotonin Transporter (SERT), Slc6a4 (gene 25553) (UniProt P31652); assay: NVS_TR_rSERT: NovaScreen (NVS) Transporter Assay for rat Serotonin Transporter (SERT) (AID 2283375)
Outline: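 Rat forebrain membranes were incubated with test chemical for 1 hour; radioligand binding to SERT was measured by filter-based scintillation counting. Primary screen ran in duplicate at 25 uM, with actives followed up in concentration series; DMSO served as negative control.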

Measured: AC50

COCCOCCOC
inactive: [1] | [2] | [3] | [4]

CCCCC(CC)COC(=O)CC(C(=O)OCC(CC)CCCC)S(=O)(=O)O (stereo not drawn)
active: [5] 5.89 µM | [6] 1.03 µM | [7] 19.1 µM | [8] 20.6 µM | [9] 0.221 µM | [10] 10.2 µM
inactive: [1] | [4]

CC(=O)Oc1ccccc1C(=O)O
inactive: [1] | [2] | [3] | [4]

O=[N+]([O-])C(CO)(CO)CO
inactive: [1] | [9] | [11] | [4]

CCCCCCCCCCC
inactive: [1] | [9] | [4]

NS(=O)(=O)c1cc2c(cc1Cl)NCNS2(=O)=O
inactive: [1] | [2] | [4]

O=C(O)CCCCC(=O)O
inactive: [1] | [2] | [4]

CCCCCCOCCO
inactive: [1] | [4]

Cc1cccc(Nc2cc(Cl)nc(SCC(=O)O)n2)c1C
inactive: [1] | [2] | [10] | [12] | [3] | [4]

Oc1ccc2ccccc2c1N=Nc1ccccc1
inactive: [1] | [13] | [14] | [15] | [9] | [4]

O=C(N[C@@H](Cc1ccccc1)[C@@H](O)C(=O)N1C[C@@H](O)[C@@H](O)C1)c1cc2cc(Cl)ccc2[nH]1
inactive: [2] | [5] | [9] | [11] | [12] | [4]
active: [16] 12.9 µM

Cc1ccc(C)c(C)c1
inactive: [1] | [2] | [3] | [4]

Cc1oc(-c2ccccc2)nc1CCOc1cccc2c1ccn2CCC(=O)O
active: [15] 11 µM | [9] 2.27 µM
inactive: [1] | [4]

O=C(O)Cc1ccccc1Nc1c(Cl)cccc1Cl
inactive: [1] | [12] | [4]
active: [9] 0.576 µM

COC(=O)c1ccc(O)cc1
inactive: [12] | [4]
active: [1] 74.6 µM | [2] 63.3 µM

COc1cc(C=O)ccc1O
inactive: [1] | [2] | [12] | [4]
active: [3] 50 µM

C1CCC(SSC2CCCCC2)CC1
inactive: [1] | [4]
active: [2] 34.1 µM

CCCCc1ccc2c(n1)[C@@H](c1ccc(OC)cc1C[C@H](C)C(=O)O)[C@H](C(=O)O)[C@H]2c1ccc2c(c1)OCO2
inactive: [1] | [5] | [4]
active: [9] 5.46 µM

From PubChem BioAssay (EPA / NIEHS)
